Shown are actives, neighbours in structure and some others; about 2.3% of the full set was active somewhere.
pAkt inh – Akt phosphorylation inhibition; Neuro2A IGF-stimulated pAkt S473 HTRF, 20 min; stronger effect = lower value; activity change, % for hits at 50 µM; actives 0.32% (n = 360,000); AID 651550; in the data active = activity change below about -80%; inconclusive = mostly about -51% to -80%; also: % is scaled to controls: 0 for no effect and ±100 for the full control effect
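Neuro2A cells in DMEM with 0.5% FBS, overnight at 37 deg C, given compound at single 50 µM final, then IGF (6 nM final) for 20 min at 37 deg C. Lysed; phospho-Akt Ser473 by HTRF after 24 h, 665/615 ratio.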
TDP43 rescue – inhibitors of TDP-43 toxicity in yeast; TDP-43 expressing yeast growth rescue, BacTiter-Glo, 24 h; actives 1.8% (n = 410,000); Potency, µM (doses to about 46.1 µM), inactives show at the top dose growth rescue (activation), most hits filed as activators; also: potency is read from the fitted curve at half-maximal effect; % of control where 0% means no effect; nearly all actives have a fitted effect of over 50% in size
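Galactose-induced TDP-43 yeast, OD600=0.02, compound pinned; 24 hr, 30 deg C; BacTiter-Glo luminescence for growth. Inhibitors of TDP-43 toxicity read as activators.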
aSyn rescue – inhibitors of alpha-synuclein toxicity in yeast; Yeast expressing alpha-synuclein, growth rescue, BacTiter-Glo, 24 h; actives 0.14% (n = 370,000); Potency, µM (titrated, usually from 46.1 µM), for inactives: at the highest dose growth rescue (activation), usual class: activators; also: potency is read from the fitted curve at half-maximal effect; % of control where 0% means no effect; nearly all actives have a fitted effect of over 65% in size
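Readout is rescue of growth in alpha-synuclein-expressing yeast, so inhibitors of toxicity appear as activators. Growth after 24 hr at 30 deg C in galactose medium is quantified by luminescence.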
FUS yeast rescue – suppressors of FUS proteinopathy in yeast; Potency, µM (doses to about 76.6 µM), most hits filed as activators; S. cerevisiae FUS-expressing, growth rescue, OD600, 24 h; actives 0.24% (n = 390,000); AID 1347120;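 also: potency is read from the fitted curve at half-maximal effect; plate controls were DMSO vehicle for no effect and reference control for full effect; nearly all actives have a fitted effect of over 55% in size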
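Absorbance at 600 nm, taken 24hr after compound addition, measured rescue of FUS-yeast growth at 30C. Induction used 2% galactose with seeding at OD 0.005. Controls: CP55940 from 92uM final, DMSO only.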
Abeta yeast res – A-beta toxicity reversal in yeast | yeast expressing A-beta42, growth rescue, OD600, 48 h; response scale: 0% DMSO, 100% iron-clioquinol control | Potency, µM (top dose mostly 46.1 µM), actives largely listed as activators | actives 0.063% (n = 410,000); also: potency is read from the fitted curve at half-maximal effect; nearly all actives have a fitted effect of over 55% in size
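Yeast A-beta toxicity model in growth medium with pinned compounds, 48 h at 30 C; growth read as absorbance at 600 nm. Normalized to FeCl3/clioquinol equimolar mix (positive) and DMSO (negative).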
* marks the source's active call; other numbers are inactive results; i = inactive; ? = inconclusive; / = no result shown; [ ] = another dose, or the depositor's remark. Unless noted, calls follow the shape of the dose curve; as a rule, active = well fitted curve in the direction sought with a large enough effect; inconclusive = small, poorly fitted or top-dose-only effect, or another doubt; inactive = no such curve, though single readings can be large; an effect the other way counts as inactive or inconclusive.

SMILES	pAkt inh	TDP43 rescue	aSyn rescue	FUS yeast rescue	Abeta yeast res
COc1ccc(Cn2c(=S)[nH]c3ccccc32)cc1	i	16%	-16%	i	11µM*
Cc1ccc2ccc(C(Nc3ccccc3)c3ccc(F)cc3)c(O)c2n1 (configuration not stated)	i	3.2µM*	-26%	i	?
COc1ccccc1-c1cc(-c2ccccc2)nc(SC(C(N)=O)c2ccccc2)c1C#N (configuration not stated)	-91%*	6%	2%	i	i
O=C(c1ccco1)N1CCN(c2ccc([N+](=O)[O-])cc2Cl)CC1	i	14µM*	2%	i	i
Cc1cc(N/N=C\c2ccccc2)nc(-c2ccccc2O)n1	i	26%	-10%	i	i
CC(C)c1ccc(NC(=O)c2cc3c(=O)[nH]c4ccccc4c3n2C)cc1	/	3%	-8%	i	i
Cc1ccc(-n2c(C)nc3c(cnn3-c3ccccc3C)c2=O)cc1F	/	?	/	i	i
Cc1cccc(C)c1NC(=O)c1ccc2nc(CCc3ccccc3)oc2c1	/	13µM*	/	i	i
CC(C)OCC(O)CN1CCNCC1 (configuration not stated)	-115%*	-1%	-5%	i	i
O=C(COc1ccccc1)NCc1ccc2c(c1)CCN2C(=O)c1ccccc1	/	23%	/	i	i
CCOc1cccc(C2CC(=O)Nc3cc4c(cc32)OCCO4)c1 (configuration not stated)	/	0%	/	i	i
Cc1noc(C)c1COc1ccc(C(=O)N2CCN(c3cccc(Cl)c3)CC2)cc1	i	22µM*	10%	i	i
Cc1cccc(S(=O)(=O)NC(=O)C2(C)CCN2C(=O)c2ccccc2CCc2ccccc2)c1 (configuration not stated)	i	16µM*	-15%	i	i
CCCCOC(=O)c1cccc(NC(=O)CC)c1	-112%*	?	-13%	i	i
CSc1nc2ccc(NS(=O)(=O)c3cccc(Cl)c3Cl)cc2s1	i	32µM*	-17%	?	i
COc1ccc([N+](=O)[O-])cc1NCc1cccc([N+](=O)[O-])c1	i	11µM*	-2%	i	i
COc1ccccc1-c1nn2c(-c3cc(C)[nH]n3)nnc2s1	/	/	-9%	/	/
CC(=O)COc1ccc2c(-c3ccccc3)cc(=O)oc2c1C	i	?	-15%	i	i
O=c1c2ccccc2nc(/C=C/c2ccc(Br)cc2)n1CCO	i	5%	-10%	i	i
Cc1nc2ccc(NS(=O)(=O)c3ccccc3Cl)cc2s1	i	18µM*	21%	i	i
COc1cc(/C=C/c2ccc(O)cc2)cc(OC)c1	i	28µM*	-19%	i	i
COc1ccccc1NC(=S)NC(=O)C1CC1	i	?	-12%	/	i
Cc1ccc(/C=C/C(=O)N2CC(C)CC(C)C2)o1 (configuration not stated)	i	25µM*	8%	i	i
Cc1cccc(C)c1NC(=O)c1ccc(-c2cc(F)ccc2F)o1	i	11µM*	-1%	i	i
Cc1ccc(Cl)cc1-n1ncc2c(NCc3ccc(F)cc3)ncnc21	/	20µM*	/	i	i
SMILES	pAkt inh	TDP43 rescue	aSyn rescue	FUS yeast rescue	Abeta yeast res
COc1ccc(Br)cc1CNC(=O)Cn1nc(C)n2c(cc3cc(F)ccc32)c1=O	/	21%	/	i	i
O=C(Oc1ccc(=O)n(-c2ccccc2)n1)c1ccc(F)cc1	i	22µM*	2%	i	i
Cc1cc(C)c(S(=O)(=O)NCC(c2ccco2)S(=O)(=O)c2ccccc2)c(C)c1 (configuration not stated)	/	-4%	/	i	i
CCS(=O)(=O)c1ccc(-c2csc(-c3ccccc3Cl)n2)c(Cl)c1Cl	-128%*	7%	-11%	i	i[9.22 µM]
Cc1ccc(C)c(NC(=O)c2cc3c([nH]c4ccccc43)c(C)n2)c1	-101%*	18%	-1%	i	i
O=C(c1c(F)cccc1F)N1CCN(c2cccc(C(F)(F)F)c2)CC1	i	16µM*	14%	i	i
COc1ccc([C@H]2CC(=O)C=C(c3ccc(C)cc3)C2)cc1OC	i	13µM*	4%	i	i
COc1ccccc1CCNC(=O)Cn1ccc2cc(S(=O)(=O)N3CCCCC3)ccc21	/	23%	/	?	i
Cc1cccn2c(=O)c(/C=C(\C#N)C(N)=O)c(N3CCN(c4cccc(Cl)c4)CC3)nc12	i	25µM*	-4%	?	i
CCOc1ccc(N(CC)S(=O)(=O)N2CCCC(C(=O)Nc3cc(Cl)ccc3C)C2)cc1 (configuration not stated)	/	3%	/	i	i
C=CCc1cccc(CNc2ccc(Br)cc2)c1O	i	22µM*	17%	i	i
Cc1cc(Br)c2nc(-c3ccccc3)c(Cc3cccc(Cl)c3)n2c1	i	11µM*	-7%	?	i
Clc1ccc(-n2nnnc2-c2ccno2)cc1	i	3%	1%	i	i
O=c1c2c3c(sc2nc2n1CCCC2)CCCCC3	i	?	-29%	i	i
Cc1nn(-c2ccc(N3CCCCC3)nn2)c(C)c1CCC(=O)NCc1ccc(Cl)cc1	/	-17%	/	i	i
COCCN=c1scc(-c2cc(OC)ccc2OC)n1/N=C/c1c[nH]c2ccccc12	i	22µM*	?	i	i
CC(C)Oc1ccc(C(=O)Nc2nnc3n2CCS3)cc1	/	15%	-11%	i	i
CC(C)CCNC(=O)CN1C(=O)CCn2nc(-c3cn(C)c4ccccc34)cc21	/	17%	/	i	i
Cc1nc(N2CCCC2)ncc1C(=O)NCc1ccccc1Cl	/	35µM*	/	i	i
O=C(CSc1ccc2c(c1)OCCO2)Nc1ccc(Br)cn1	i	13µM*	2%	i	i
Cc1ccc(-c2onc(C)c2C)cc1S(=O)(=O)Nc1ccc(Cl)cn1	/	-3%	/	i	i
N#CC(c1ccccc1O)N1N=C(c2ccccc2)CC1c1ccccc1 (configuration not stated)	i	?	18%	i	i
CCOc1ccccc1OCCCC(=O)N1CCN(S(=O)(=O)c2cc(F)ccc2F)CC1	i	?	-4%[1.84 µM]	?	i
CCc1ccc(NC(=O)c2ccc(F)c(S(=O)(=O)N3CCN(c4ccc(OC)cc4)CC3)c2)cc1	/	20%	/	i	i
COc1cc(-c2cnc3c(NC=O)cc(-c4cccc(C(F)(F)F)c4)cn23)cc(OC)c1OC	i	0%	11%	?	i

High-throughput results (PubChem BioAssay)
